The values that follow come from PubChem BioAssay (NCI).

The panel holds about 83,000 compounds, 20% with a hit somewhere; the sample as a whole holds those more often.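 Single-concentration screen, 48 h exposure, 96-well plates. Endpoint: percent growth. Below 10 = active.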 Active and inactive are the calls of the source.

The assay concerns IGROV1 ovarian. The assay is described as follows: NCI-60 one-dose screen, 48 h (100 = growth as untreated, 0 = no growth, -100 = all killed). The note with it: 10 µM. As for the experimental part:
Growth inhibition of the IGROV1 human tumor cell line is measured as a screen for anti-cancer activity. Cells are grown in 96 well plates and exposed to the test compound for 48 hours. Compounds are tested at a single concentration, which is 10^-5 M for most compounds. The reported endpoint is percent growth (GI% or GIPRCNT), where numbers from 0 - 100% represent growth inhibition, and numbers from -100% - 0 represent cell death. For example, a value of 40 represents 60% growth inhibition. A value of 0 means no net growth occurred over the course of the experiment. A value of -40 indicates 40% of cells at the beginning of the experiment died by the end of the experiment. A value of -100 means all cells are dead at the end of the experiment.
NCI-60 Human Tumor Cell Lines Screen was performed using the standard one-dose NCI protocol, which is described in more detail at https://dtp.cancer.gov/discovery_development/nci-60/default.htm.
Compounds with GIPRCNT values below 10 were considered active. Activity score was based on GIPRCNT using the following formula: […]
Score is 0 for GIPRCNT values of 100 or above, 50 for GIPRCNT values of 0, and 100 for GIPRCNT values of -100.
Turning to `COc1ccc2nc(-c3ccccc3)cc(C(C)=O)c2c1`, the growth is 86.2% (inactive).
Regarding `Cc1ccc(S(=O)(=O)Nc2cccc3[nH]c(C(F)(F)F)nc23)cc1`, the growth is 51.4% (inactive).
Under `O=c1ccc2nc(-c3ccccc3)nn(-c3ccccc3)c-2c1` stands 2.66% (active); under `COc1ccc(-c2nsc3c2NC(=O)CC3c2ccc(Cl)cc2)cc1` (stereo not given), 77.6% (inactive); under `Cn1c([N+](=O)[O-])cnc1C=C1C(=O)c2ccccc2C1=O`, 13.8% (inactive).
As for `COc1ccc(C2C=C(c3ccc(OC)c(OC)c3)N=C3SC=CN32)c(Br)c1` (stereo not given), the figure is 69.8% (inactive).
`O=S(=O)(NC1c2ccccc2Oc2ccccc21)c1cc(Cl)ccc1Cl`: the growth is 95.5% (inactive).
For the molecule `CCCCCc1cc[n+](CC(=O)c2ccc(Cl)cc2)cc1`, the growth is 86.5% (inactive).
Under `O=C(COc1ccc(-c2nc3ccccc3[nH]2)cc1)N=Nc1c(O)[nH]c2ccccc12` stands 99.5% (inactive).
Under `Cc1cc(O)c(C2=NN(c3ccc(S(N)(=O)=O)cc3)C(c3ccc(N(C)C)cc3)C2)c(C)c1Cl` (stereo not given) stands 34.1% (inactive); under `CC(C)c1[nH]nc2c(NCc3ccc(-c4ccccn4)cc3)nc(SCCN)nc12`, 10.3% (inactive).
Under `CCCCCCCCCCCCCCCC(=O)N1CCN(C)CC1` stands 52.3% (inactive); under `COc1ccc(-n2nnc3c(sc4ccccc43)c2=O)cc1`, -0.829% (active).
As to `CCOC(=O)C(CCC1=NC(C)(C)CC(C)O1)C(=O)OCC` (stereo not given), the growth is 96.2% (inactive).
Turning to `CCOC(=O)c1sc(NC(=O)c2cc(OC)c(OC)c(OC)c2)nc1C`, the growth was -10.1% (active).
For the molecule `Cc1ccc2oc(=O)cc(/C(=C3/C=CC=N3)c3ccc[nH]3)c2c1`, the growth was 16.6% (inactive).
Under `Cc1cc(C)c(C(=O)OC(C)CNC2CCCCC2)c(C)c1` (stereo not given) stands 101% (inactive).
Under `COc1ccc(-c2[nH]ncc2/C=C/c2cc(C(F)(F)F)[nH]c(=O)n2)cc1` stands 93.1% (inactive); under `COc1cc(-c2cc(-c3ccc(C)cc3)nc3nc(N)[nH]c(=O)c23)ccc1Oc1ccnc2cc(Cl)ccc12`, 77.9% (inactive); under `C/C=C\COc1cc(C)c(Cl)cc1Cl`, 107% (inactive).
With `COC(=O)[C@]12CC[C@@H](C)[C@H](C)[C@@H]1C1=CC[C@@H]3[C@@]4(C)C[C@@H](O)[C@H](O)[C@@](C)(CO)[C@@H]4[C@H](O)C[C@@]3(C)[C@]1(C)CC2`, the growth is -19.8% (active).
As for `O=C(O)c1ccccc1C(=O)c1cccc2c(F)cccc12`, the figure is 113% (inactive); as for `CC(C)C[C@H](NC(=O)Cn1ccc2ccccc2c1=O)B(O)O`, 107% (inactive).
Take `COc1ccc(C2C=C(c3ccc(Cl)c(Cl)c3)N=C3SC(C)=CN32)cc1` (stereo not given): the growth is 86.8% (inactive).
Turning to `COc1ccc(CCc2nc3cc(-c4c(C)noc4C)ccc3n2CCN2CCOCC2)cc1`, the growth was 48.3% (inactive).
Turning to `O=c1oc2cc(OS(=O)(=O)C3CC3)ccc2c2c1CCCCCC2`, the growth was 103% (inactive).
Take `CCOc1nc(-c2ccccc2)cc2c(O)c(C(=O)NC(C)C)[nH]c(=O)c12`: the growth is 65.4% (inactive).
For `CCn1nc(-c2ccc(C(=O)OC)cc2)nc2c(=O)n(C)c(=O)nc1-2`, the growth was 87.4% (inactive).
For the molecule `CCN(CCCNC(=O)Cc1cc(=O)oc2cc(N(C)C)ccc12)CCNc1ccnc2cc(Cl)ccc12`, the growth was 94% (inactive).
As for `COc1cc(/C=C/C(=O)c2cc(-c3ccccc3)ccc2O)cc(OC)c1OC`, the figure is 83% (inactive); as for `Oc1ccc(Cn2cc3c(c2-c2ccccc2)CCc2cnoc2-3)cc1`, 120% (inactive).
Consider `Cc1cccc2c(Nc3ccc(NS(C)(=O)=O)cc3)c3ccc([N+](=O)[O-])cc3nc12`, for which the growth is -27.4% (active).
Under `Cc1ccc2nc(-c3ccc(OCC(=O)N=Nc4c(O)[nH]c5ccccc45)cc3)[nH]c2c1` stands 85.8% (inactive); under `Nc1nc(SCC#CCCl)c2[nH]cnc2n1`, 25.4% (inactive).
Under `CC(=O)O[C@H]1CC[C@@]2(C)[C@@H](CC[C@@H]3[C@@H]2CC[C@]2(C)C=C(C=O)C[C@@H]32)C1` stands 60.2% (inactive).
As for `COc1ccc(-c2nnc(N3CCN(C(=O)CN4CCN(c5ccc(Cl)cc5)CC4)CC3)nc2-c2ccc(OC)cc2)cc1`, the figure is 62.7% (inactive); as for `Cn1c([N+](=O)[O-])cnc1/C=C1\Oc2ccc(Br)cc2C1=O`, -21.6% (active).
As for `CCOc1cc(Br)c(C(C)NC(=O)c2cccc(OC)c2)cc1OCC` (stereo not given), the growth is 73.8% (inactive).
Under `CCCCn1c(=O)[nH]c2c(c1=O)C(c1ccc(Cl)cc1)c1c([nH]c(=O)n(CCCC)c1=O)N2` stands 102% (inactive).
`CC1=CC2OC34COC3CC(OC(=O)C(F)(F)F)C4(C)C2(C)CC1` (stereo not given): the growth is 119% (inactive).
